Rows were chosen to be rich in hits. Some 4.5% of all compounds tested hit in one or more screens of this group.
TIM10 inh = growth inhibitors of isogenic TIM10 control yeast, primary screen, counter-screen for tim10-1 yeast inhibitor project, luminescence, uHTS; inhibition, % at 10 µM; 330,000 compounds, 1.4% hits; S. cerevisiae TIM10 strain growth, BacTiter-Glo luminescence, 24 h; AID 463195, 2010;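 active = inhibition of 40% or more at the single tested concentration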;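 note: wild-type TIM10 isogenic control strain grown at permissive 25 °C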
tim23-1 inh = growth inhibitors of tim23-1 mutant yeast, primary screen, luminescence, uHTS | inhibition, % at 20 µM | 330,000 compounds, 1.3% hits | S. cerevisiae tim23-1 growth, BacTiter-Glo luminescence, 24 h;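 active = growth inhibition of the mutant yeast at or above 50%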;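 note: temperature-sensitive mutant grown at 25 °C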
PfHsp90 set2 = growth inhibition of PfHsp90-expressing yeast, primary screen, antimalarial PfHsp90 inhibitor project, S. cerevisiae, BacTiter-Glo luminescence, single point, set 2. inhibition, % at 9.4 µM. 310,000 compounds, 0.32% hits. BacTiter-Glo ATP, 48 h; yeast lacking PDR1 and PDR3 efflux regulators;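 active = every replicate shows inhibition above about 80%, whatever the replicate mean, limit read from the data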
NALP3 yeast inh = NALP3 inflammasome inhibitors in reconstituted yeast, primary screen, luminescence, uHTS; Yeast reconstituted NLRP3/ASC/caspase-1, beta-gal luminescence, 24 h; inhibition, % at 10 µM; 330,000 compounds, 0.39% hits;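 active = inhibition of 50% or more; inactive = inhibition below 50%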
SKKanGAS inh = S. pyogenes SKKanGAS growth inhibitors in kanamycin, primary screen, streptokinase expression inhibitor project, SKKanGAS strain, BacTiter-Glo luminescence. 6 h. inhibition, % at 7.5 µM. 300,000 compounds, 1.3% hits. AID 1662, 2009;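 active = mean replicate score, as percent of positive control median, at least 50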;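 note: strain carries kanamycin resistance gene driven by streptokinase promoter and grows in 40 µg/ml kanamycin; loss of luminescence reflects streptokinase promoter inhibition or plain growth inhibition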
tim10-1 inh = growth inhibitors of tim10-1 mutant yeast, primary screen, luminescence, uHTS; S. cerevisiae tim10-1 ts strain growth, BacTiter-Glo, 24 h; inhibition, % at 20 µM; 330,000 compounds, 2.2% hits; AID 463190, 2010;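 active = inhibition of at least 40%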;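 note: mutant grown at 25 °C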
tim23-1 confirm = tim23-1 mutant yeast growth inhibitors, confirmation, luminescence, single concentration; shares compounds with tim23-1 inh; 4,400 compounds, 83% hits; S. cerevisiae tim23-1 growth, BacTiter-Glo luminescence, 24 h; inhibition, % at 20 µM;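 active = inhibition above about 39% in either of two replicate wells at 20 µM, limit read from the data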;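 note: temperature-sensitive tim23-1 mutant grown at 25 °C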
Numbers stand for hits; . = inactive; / = no result given.

SMILES	TIM10 inh	tim23-1 inh	PfHsp90 set2	NALP3 yeast inh	SKKanGAS inh	tim10-1 inh	tim23-1 confirm
COc1ccc(OC)c(C(=O)c2coc3cc(Br)c(O)c(Br)c23)c1	.	57.8	.	.	.	.	45.5
Nc1nonc1C(=O)NCCNC(=O)c1cccc(Cl)c1	.	.	.	.	.	.	/
COc1ccc(CCN(/C=C2\Sc3ccccc3C2=O)C(C)=O)cc1OC	.	50.4	/	.	.	.	51.9
CCCNC(=S)N1CCN(c2nc(-c3ccc(C)cc3)cs2)CC1	.	.	.	.	.	.	/
CCOc1ccc(NC(=O)c2ccccc2CO)cc1	.	58.0	.	.	.	.	.
COc1ccc(OCC(=O)Nc2ccc3c(c2)CCC3)cc1	.	66	.	.	/	.	58
N#CC(C#N)=C1CCCc2sccc21	/	/	.	/	/	/	/
O=C(Nc1ccccc1)OC1CCC2CC1CCC2OC(=O)Nc1ccccc1 (configuration not stated)	.	53	.	.	52	.	.
CCOc1ccc(NS(=O)(=O)c2ccc(-c3cnc(C4CC4)o3)cc2)cc1	.	51	.	.	.	.	44
O=C(NC(=S)N1CCCCC1c1cccnc1)c1ccc(Br)cc1 (configuration not stated)	.	.	.	.	.	.	/
c1ccc(-c2sc3ccccc3c2-c2ccc(OCCN3CCCC3)cc2)cc1	.	61	.	.	/	.	42
COc1cc(NC(=O)c2cc3sccc3n2C)cc(OC)c1	.	53.0	/	.	.	.	43.5
C#CCOCCOCCOCCNc1nc(N2CCN(C(=O)CCCCCCCCCCNC(=O)[C@H](CCCCN)n3cc(CCO)nn3)CC2)nc(N2CCN(C(=O)CCCCCCCCCCNC(=O)[C@H](CCCCN)n3cc(C[C@@H](C)CC)nn3)CC2)n1	.	57	/	.	/	.	56
CC(C)c1nc(NCCO)c(C#N)c2c1CCCC2	.	53.5	.	.	.	.	38.7
OC1CCC(NC(=S)Nc2ccc(SC(F)F)cc2)CC1 (configuration not stated)	.	.	.	.	.	.	/
COc1ccc(N2CCN(C(=S)NC(=O)c3cccs3)CC2)c([N+](=O)[O-])c1	.	53	.	.	52	.	46
NC(=S)NNc1cc(Cl)cc(Cl)c1	.	58	.	.	.	.	70
Fc1cccc(NC(=S)NNc2c3ccccc3nc3ccccc23)c1	/	/	.	/	.	/	/
CCOc1cc(/C=C2\COc3ccccc3C2=O)cc(Br)c1OCC(=O)N(C)C	.	50	.	.	.	.	57
COc1ccc(NC(=O)c2cc(-c3ccco3)nc3ccccc23)cc1	.	.	.	.	.	.	/
CC(=O)NC1CCCC(NC(C)=O)C1 (configuration not stated)	/	/	.	/	/	/	/
O=C(CN1C(=O)S/C(=C/c2ccncc2)C1=O)Nc1ccccc1	.	53	.	.	.	.	51
CC(Sc1nnc(CNC(=O)c2ccco2)n1C)C(=O)Nc1nccs1 (configuration not stated)	.	.	.	.	.	.	/
CN(C)CCCNC(=O)C(=O)NCC(c1cccs1)S(=O)(=O)c1ccc(F)cc1 (configuration not stated)	.	.	.	.	.	.	/
CCCC[C@@H]1C=C(C(=O)O)[C@H](c2ccc(C#N)cc2)N1S(=O)(=O)c1ccc(C)cc1	.	.	.	.	/	.	/
SMILES	TIM10 inh	tim23-1 inh	PfHsp90 set2	NALP3 yeast inh	SKKanGAS inh	tim10-1 inh	tim23-1 confirm
CCCCn1c(C23CC4CC(CC(C4)C2)C3)n[nH]c1=S	.	52.9	.	.	.	.	49.8
COc1ccccc1-c1sc2ccccc2c1-c1ccc(OCCN2CCCCC2)cc1	.	52	.	/	/	.	.
Cc1cc(NC(=O)COc2ccccc2C)ccc1NC(=O)c1cccs1	.	54.4	.	.	.	.	63.0
O=C(O)Cn1cc(/C=C/[N+](=O)[O-])c2ccccc21	.	.	.	.	.	.	/
COc1cc(/C=C/c2cccc[n+]2C)ccc1OCC(=O)Nc1cccc(Cl)c1	.	.	.	.	.	.	/
Cc1cc(-c2nn(-c3ccccc3F)cc2CN2CCN(c3ccccn3)CC2)c(C)s1	.	.	/	.	.	.	/
Clc1cccc(Cl)c1C1Nc2cccc3cccc(c23)N1	.	53	.	.	59	.	75
O=S(=O)(NCC1(N2CCOCC2)CCCCC1)c1ccc(F)c(F)c1F	.	.	.	.	.	.	/
COC(=O)c1ccccc1C(=O)N1CCCC(CNC(=O)c2ccc(F)cc2)C1 (configuration not stated)	.	.	.	.	.	.	/
N#Cc1nc(-c2cccs2)oc1NCc1ccc(Cl)cc1	.	50.5	.	.	.	.	55.2
O=C(O)c1ccc(N=Cc2c(O)ccc3ccccc23)cc1	.	58.4	.	.	.	.	56.2
COc1ccc(NC(=O)c2ccc(OC(=S)N(C)c3ccc(OC)cc3)cc2)cc1	.	.	.	.	.	.	/
Cc1ccc(S(=O)(=O)N2C[C@@H]3[C@H]4CC[C@H](C4)[C@@H]3[C@@H](C)[C@H]2c2ccco2)cc1	.	50	.	/	/	.	.
CCCN(CC(=O)Nc1ccccc1OC)C(=O)c1ccc2ncsc2c1	.	.	.	.	/	.	/
N#Cc1c(-c2ccccc2)cc(-c2ccccc2)nc1SCCC(=O)O	.	.	.	.	.	.	/
Cc1ccc(C)c(NC(=O)c2cc([N+](=O)[O-])cc([N+](=O)[O-])c2)c1	.	55.1	.	.	.	.	51.3
C#CCOCCOCCOCCNc1nc(N2CCN(C(=O)CCCCCCCCCCNC(=O)[C@@H](CCC(=O)O)n3cc(CCCCCN)nn3)CC2)nc(N2CCN(C(=O)CCCCCCCCCCNC(=O)[C@H](CCCCN)n3cc(C[C@@H](C)CC)nn3)CC2)n1	.	.	.	.	/	.	/
O=C(O)c1ccc(N=Cc2c(O)ccc3oc4c(c23)CCCC4)cc1	.	65.7	.	.	.	.	71.2
N#Cc1nc(-c2cccs2)oc1NCc1ccccc1Cl	.	55.6	.	.	.	.	53.5
O=S(=O)(c1cccc(-c2csc(-c3ccccc3)n2)c1)N1CCOCC1	.	.	.	.	.	.	/
CCOC(=O)c1c(-c2ccc3ccccc3c2)csc1NC(=O)CCCC(=O)O	.	.	.	.	/	.	/
